In PubChem BioAssay AID605 (National Center for Advancing Translational Sciences (NCATS), 2007):
The campaign covered roughly 71,000 compounds. About 35 (0.05%) were called active. Calls come from the whole dose curve; as a rule, active = well fitted curve in the direction sought with a large enough effect; inconclusive = small, poorly fitted or top-dose-only effect, or effect the other way; inactive = flat fitted curve, though single readings scatter. A selection follows.

biological target: tRNA threonylcarbamoyladenosine biosynthesis protein TsaE (Escherichia coli (strain K12)) (UniProt P0AF67); experiment: qHTS Assay for Inhibitors of YjeE; settings: purified YjeE enzyme, qHTS inhibition assay
Method: NIH Molecular Libraries Screening Centers Network [MLSCN]
NIH Chemical Genomics Center [NCGC]
Assay Provider: Eric Brown, McMaster University
YjeE is an essential E.coli protein of unknown function that binds adenosine diphosphate (ADP). A complex of YjeE and BODIPY Texas Red-labeled ADP probe (Invitrogen, catalog number A22359) is incubated with library members. Inhibitors of YjeE-ADP binding are detected by a decrease in the fluorescence polarization (FP) of the fluorophore. Purified YjeE was supplied by Chand Mangat and Eric Brown, McMaster University.
NCGC Assay Protocol Summary:
2 uM probe/10 uM YjeE in columns 1, 2, 5-48. Titration of ADP control (from 40 mM, then 1:2) pin-transferred to top half of column 2. Column 1 and bottom half of column 2 are neutral.
Two and a half uL of reagents were dispensed to 1536-well Greiner black plates. Compounds and controls (20 nL) were transferred via Kalypsys PinTool. The plates were incubated for 15 min at room temperature, and then read on ViewLux (Perkin-Elmer) High-throughput CCD imager using BODIPY polarization filter set and 30 seconds exposure time. During dispense, reagent bottle was kept submerged into 4 deg C water bath and all liquid lines were covered with aluminum foil to minimize probe and protein degradation.
Keywords: NIH Roadmap, MLSCN, MLI, MLSMR, qHTS, NCGC, YjeE

SMILES | outcome
CCc1ccc(Nc2ncc3c(n2)CC(c2ccco2)CC3=O)cc1 (stereo not given) | inactive
COc1ccc(CN(C(=O)c2cccs2)c2nccs2)cc1OC | inactive
Cc1ccc(C(=O)CS(C)(=O)=O)cc1 | inactive
CC(C)C(=O)N1CCN(CCN=CC2=C(O)CC(c3ccco3)CC2=O)CC1 (stereo not given) | inactive
COc1cccc(N2CCN(C(=O)C3CCCN(S(=O)(=O)c4cnc[nH]4)C3)CC2)c1 (stereo not given) | inactive
O=C(Nc1c(C(=O)N2CCCCC2)cnn1-c1ccccc1)c1ccco1 | inactive
COc1ncc2nc(-c3ccc(Cl)cc3)c(=O)n(-c3ccccc3)c2n1 | inactive
COc1cc2[nH]c(=S)n(Cc3ccc(C)o3)c(=O)c2cc1OC | inactive
CCC(C)(C)N=C(NC#N)Nc1cccnc1 | inactive
C[C@@H](Nc1nc(-c2ccccc2)nc2c1oc1ccccc12)C(=O)O | inactive
Cc1ccc(N(CC(O)CN2CCCC2)S(=O)(=O)c2ccccc2)cc1 (stereo not given) | inactive
COc1ccc(N2C(=O)CC(N3CCC(C(N)=O)CC3)C2=O)cc1 (stereo not given) | inactive
CCCCCCn1c(CN2CCCC(C)C2)nc2c1c(=O)n(C)c(=O)n2C (stereo not given) | inactive
O=NO | inactive
Cc1ccc(S(=O)(=O)NC(=O)NN2C[C@H]3CCC[C@@H]3C2)cc1 | inactive
CCCn1c(=O)c(-c2ccccc2)c(O)c2ccccc21 | inactive
CC(C)CC1(C(=O)NCc2ccccn2)C=CCN1C(=O)c1ccccc1 (stereo not given) | inactive
COCCOC(=O)C1=C(C)Nc2nc(C)nn2C1c1ccccc1 (stereo not given) | inactive
CCCC(=O)Nc1nnc(CC(=O)OCC)s1 | inactive
O=C(O)[C@@H](S)[C@H](S)C(=O)O | inactive
